In all, about 13,000 compounds went through this assay and about 3,200 (25%) showed an effect of 50% or more. The list shows a part of the results.
These compounds were tested on P. falciparum stage V gametocytes. Conditions: 48 h, 5 µM; inhibitor.
Set-up: BacTiter-Glo ATP luminescence viability of purified stage V gametocytes in 384-well plates, per cent inhibition versus DMSO

SMILES | % Inhibition
FC(F)(F)c1cccc(CNC2CCN(CC3CCCCC3)CC2)c1 [TCMDC-141660] | -52.78%
CC(C)(C)c1cc(C(=O)Nc2cccnc2)cc(C(=O)Nc2cccnc2)c1 [TCMDC-125788] | -16.11%
O=C(/C=C/c1cc([N+](=O)[O-])ccc1Cl)NC1CCC(CN2CCC(c3c[nH]c4ccccc34)CC2)CC1 (centres unmarked) [TCMDC-139907] | -55.07%
Cc1ccc(NC(=S)NC2CCN(CCCCCNC(=O)/C=C/c3ccc(Cl)c(Cl)c3)CC2)cc1Cl [TCMDC-135901] | 122.2%
O=C(/C=C/c1ccc(Cl)c(Cl)c1)NCCCCCN1CCC(NC(=O)Nc2cccc(F)c2)CC1 [TCMDC-135704] | -72.87%
c1ccc2[nH]c(-c3ccc(-c4ccc(CN5CCCCC5)cc4)s3)nc2c1 [TCMDC-136768] | 35.93%
Cc1ccc(NC(=O)NC2CCN(CCC(NC(=O)Cc3ccccc3)c3ccc(Cl)c(Cl)c3)CC2)cc1 (centres unmarked) [TCMDC-141708] | -50.52%
N#Cc1ccc(CN2CCC(Oc3ccc(NC(=O)c4cccs4)cc3Cl)C2)cc1 (stereo not drawn) [TCMDC-133962] | 5.438%
O=C1COc2ccc3ccccc3c21 [TCMDC-123508] | 4.476%
CC(C)NCc1ccc(-c2ccc(NC(=O)c3cccc(C#N)c3)cc2)cc1 [TCMDC-132595] | 51.63%
CCCCCCOc1ccccc1C(=O)NCCOc1ccc(Cl)cc1 [TCMDC-124012] | -9.249%
CN(C)C(=S)N=Nc1c(O)[nH]c2ccc(OC(F)(F)F)cc12 [TCMDC-141099] | -50.91%
O=C(c1cccs1)N(Cc1cccc(-c2ccc(CNCCc3ccccc3)cc2)c1)C1CCN(Cc2ccccc2)CC1 [TCMDC-140566] | 66.5%
CCCc1cc(NCc2ccncc2)nc(Nc2ccc(F)cc2)n1 [TCMDC-134012] | 34.89%
Cc1cccc2nc(-c3ccc(-c4cccc(CN5CCCC(O)C5)c4)s3)[nH]c12.O=C(O)C(F)(F)F (centres unmarked) [TCMDC-133834] | -3.04%
COc1cccc(C(=O)NCc2cccs2)c1OCc1ccccc1 [TCMDC-141234] | 8.01%
O=C(NC1CCN(Cc2ccccc2)CC1)c1ccc(-c2nc3cc(Cl)c(Cl)cc3[nH]2)c(F)c1 [TCMDC-140083] | 2.132%
CC(C)C1C(O)=C(c2ccc3ccccc3c2)C(=O)N1Cc1cccc(F)c1 (centres unmarked) [TCMDC-141811] | 28.08%
CCCN(CCC)C(=O)c1cc(C(=O)N[C@@H](Cc2ccccc2)[C@H](O)CNCc2cccc(C(F)(F)F)c2)cc(N2CCCCS2(=O)=O)c1 [TCMDC-138883] | -16.54%
CC1=C(C(=O)Nc2cc3cn[nH]c3cc2F)C(c2cccc(O)c2F)CC(=O)N1 (stereo not drawn) [TCMDC-136296] | 76.63%
COc1cccc(NC(=O)c2ccc(NCCCN3CC(C)CC(C)C3)c([N+](=O)[O-])c2)c1 (centres unmarked) [TCMDC-125689] | 53.82%
CC(C)c1ccc(NC(=O)c2cccc(CN3CCCN(Cc4cccc(O)c4)CC3)c2)cc1 [TCMDC-135976] | -1.635%
Cc1cccc2[nH]c(-c3cccc(-c4cccc(NC(=O)NCc5ccccc5)c4)c3)nc12 [TCMDC-133159] | 13.2%

SMILES | % Inhibition
C(=N\Nc1nccc2sc(-c3cccnc3)cc12)/c1ccncc1 [TCMDC-135305] | -45.13%
O=C(O)C(F)(F)F.O=C1CCCN1CCCNCc1ccc(-c2ccc(-c3nc4cc(F)ccc4[nH]3)cc2)cc1 [TCMDC-132759] | -31.18%
COc1ccc(CNC(=O)Nc2cc3cc(-c4ccc(CN(C)C)cc4)ccc3n3c(C)nnc23)cc1 [TCMDC-136719] | 118%
CCCCCCCC1CCN(C[C@H](O)c2ccnc3ccc(OC)cc23)CC1 [TCMDC-139640] | 6.722%
CCC(C)Oc1ccc2nc(N)nc(N)c2c1Cl (centres unmarked) [TCMDC-137760] | 3.28%
O=C(NCCCCN1CCC(c2ccc3c(c2OCC(O)c2ccc(Cl)cc2)CCCC3)CC1)c1ccc(-c2ccc(C(F)(F)F)cc2)cc1 (centres unmarked) [TCMDC-138749] | 115%
COc1ccccc1CNC(=O)C(=O)Nc1c(-c2ccccc2)[nH]c2ccccc12 [TCMDC-124999] | -88.11%
CCOc1cc(C2C(C(=O)OC(C)C)=C(C)NC3=C2C(=O)CC(c2ccc(Cl)cc2)C3)ccc1OC(C)=O (stereo not drawn) [TCMDC-125628] | -56.66%
CN1CCN(CCCN(Cc2cccc(-c3cccc(CNCc4ccc5c(c4)OCO5)c3)c2)C(=O)CCC2CCCC2)CC1 [TCMDC-140556] | 67.58%
COc1ccc(NC(=O)c2c(NC(=O)c3cccs3)sc3c2CCCC3)cc1 [TCMDC-125745] | -21.48%
NC(=O)c1cc2nc(NC3CCC3)nc(Nc3cccc4[nH]ncc34)c2[nH]1 [TCMDC-137005] | 21.61%
Cc1cc(Nc2ccc3ccccc3c2)n2ncnc2n1 [TCMDC-125840] | 18.77%
CCCCCCCC1CC(CC(=O)Nc2ccnc3ccc(OC)cc23)CN1C(=O)OC(C)(C)C (stereo not drawn) [TCMDC-139304] | 29.24%
COc1ccc(CCNc2nc(SCc3ccccc3Cl)nc3ccccc23)cc1OC [TCMDC-125569] | 33.86%
CC1CN(Cc2cccc(C#N)c2)CCN1c1ccc(NC(=O)c2cccs2)cc1 (centres unmarked) [TCMDC-134969] | -7.267%
CCC(C(=O)Nc1ccccc1)n1nc(-c2ccc(C)c(S(=O)(=O)N3CCCCC3)c2)ccc1=O (centres unmarked) [TCMDC-124712] | -71.76%
Cc1ccc2nc(C)cc(N/N=C/c3ccc([N+](=O)[O-])cc3)c2c1 [TCMDC-142070] | 109.1%
CC(=O)Nc1ccc(OCCCCN(Cc2ccccc2C(F)(F)F)c2ccc(C#N)c(C(F)(F)F)c2)cc1 [TCMDC-132800] | 12.39%
COc1ccc(O)c(C(=O)NCCc2ccc(OC)c(-c3ccc(C(C)(C)C)cc3)c2)c1 [TCMDC-136183] | 40.96%
O=S(=O)(NC1CCN(c2ccnc3cc(Cl)ccc23)C1)c1cccs1 (centres unmarked) [TCMDC-133398] | 1.762%
CCc1ccc(CN(CCCOc2cccc(CC(=O)NCc3cnc[nH]3)c2)Cc2ccc(-n3ccnc3)cc2)cc1 [TCMDC-134288] | 15.75%
c1ccc(Oc2ccc(Nc3ccnc4cc(-c5ccc(CNCCN6CCOCC6)o5)ccc34)cc2)nc1 [TCMDC-138423] | -53.28%
CN(C)CCCNCc1ccc(-c2ccc(C(F)(F)F)cc2)cc1 [TCMDC-140011] | 92.27%

SMILES | % Inhibition
CN(C)CCCOc1ccc(-c2nc(-c3ccc4c(c3)CCC4=NO)c(-c3ccncc3)[nH]2)cc1 [TCMDC-140742] | 7.087%
Oc1ccc(Br)cc1C(O)CNCc1ccccc1OCc1ccccc1 (centres unmarked) [TCMDC-140564] | 21.06%
Oc1ccc(CCNc2nc(NCc3ccccc3-c3ccc(C(F)(F)F)cc3)nc(N3CCCNCC3)n2)cc1 [TCMDC-133388] | 24.02%
Cc1ccc2c(NN=CC=Cc3ccccc3)cc(C)nc2c1 [TCMDC-142075] | -22.28%
CCN(CC)CCN(CCN(CC)CC)c1ccc2c(c1)Sc1c(Cl)ccc(Cl)c1S2 [TCMDC-137934] | 63.92%
Cc1ccc(/C=C/C(=O)NCCCCCN2CCC(c3c[nH]c4ccccc34)CC2)cc1 [TCMDC-139236] | 53.65%
FC(F)(F)c1cccc(N2CCC(CN3CCC(c4c[nH]c5ccccc45)CC3)CC2)n1 [TCMDC-134280] | 19.45%
NCCCCNc1cc(-c2ccnc(Nc3cccc(Cl)c3)n2)ccn1 [TCMDC-134683] | 70.36%
COc1cc(NC(=O)c2sc(-c3ccc(Cl)cc3)cc2NC(=O)N2CCCC2)ccc1OCCN1CCCC1 [TCMDC-135404] | 71.79%
O=C(/C=C/c1ccc(Cl)c(Cl)c1)N1CCC(CNCc2cccc3cc[nH]c23)CC1 [TCMDC-134168] | -34.36%
N#Cc1ccc(N(CC(=O)NCCc2ccc(F)cc2)CC2CC2)c2ccccc12 [TCMDC-135573] | -38.52%
CCOC(=O)Nc1cc(-c2csc(N=C(N)N)n2)cc([N+](=O)[O-])c1 [TCMDC-137230] | -82.77%
COc1ccccc1C1CN(Cc2coc3ccccc3c2=O)Cc2ccccc2O1 (stereo not drawn) [TCMDC-124669] | 4.679%
COc1ccc2nc3cc(Cl)ccc3c(NCCO)c2c1 [TCMDC-124272] | 0.5882%
O=C(Nc1ccc(Cl)cc1)c1ccc(CN2CCCN(Cc3ccc(F)cc3)CC2)cc1 [TCMDC-136408] | 63.43%
O=S(=O)(NC1CCC(CN2CCC(c3c[nH]c4ccccc34)CC2)CC1)c1ccc(Cl)c(Cl)c1 (centres unmarked) [TCMDC-140164] | 18.4%
CC(C)[C@H](NC(=O)c1ccc(O)c(-c2cccc(C(F)(F)F)c2)c1)C(=O)NC1CCCc2ccccc21 (some centres unmarked) [TCMDC-140819] | -19.12%
O=S(=O)(Nc1cccc(CCN2CCC(N3CCCCC3)CC2)c1)c1cccc(C(F)(F)F)c1 [TCMDC-134086] | 60.6%
COc1ccccc1NC(=O)Nc1cccc(-c2cccc(-c3nc4ccc(C(F)(F)F)cc4[nH]3)c2)c1 [TCMDC-133205] | 10.02%
COc1ccc(NC(=O)/C=C/c2ccc(Cl)c(C(F)(F)F)c2)cc1OCCN(C(C)C)C(C)C [TCMDC-139646] | -39.1%
Cc1nc(N)nc(N)c1Oc1cccc(Cl)c1 [TCMDC-137376] | -5.588%
CN(C)CCN(C)Cc1ccc(-c2ccc3c(Nc4ccc(Oc5ccccn5)cc4)ccnc3c2)o1 [TCMDC-138426] | 89.24%
